Results on 40 molecules are retold here after PubChem BioAssay (EPA / NIEHS).

The source made the active and inactive calls. The calls were made as follows: active = hit-call score of the fitted dose curve at least 0.9, where 1 is the maximum; inactive = score below 0.9.

Read-out in the experiment: CFLAR gene, CFLAR (gene 8837)
Nature of the experiment: LTEA_HepaRG_CFLAR: Life Technologies and Expression Analysis (LTEA) Assay for CFLAR gene using HepaRG (AID 2283455). Particulars: mRNA level, 48 h; actives raise or lower the signal. Here is the method: LTEA_HepaRG is a cell based, multiplexed-readout assay that uses HepaRG, a human liver cell line, with measurements taken at 48 hours after chemical dosing on a 96-well plate.LTEA_HepaRG_CFLAR is one of 102 assay component(s) measured in the LTEA HepaRG cell culture assay. It is a marker of Cell proliferation, survival, death.Data from the assay component LTEA_HepaRG_CFLAR was analyzed into 1 endpoint. This assay endpoint, LTEA_HepaRG_CFLAR, was analyzed with bidirectional fitting relative to DMSO as the negative control and baseline of activity. Using a type of inducible reporter, measures of mRNA induction for gain or loss-of-signal activity can be used to understand regulation of transcription factor activity. To generalize the intended target to other relatable targets, this assay endpoint is annotated to the cell cycle intended target family, where the subfamily is Cell proliferation, survival, death.
A total of 1060 chemcials from the ToxCast library were tested in eight-point concentration-response experiments. Cell culture and cytotoxicity assays were conducted at Thermo Fisher Scientific's Custom Services facility (Madison, WI). A single lot of human HepaRG cells (Thermo Fisher Scientific, Frederick, MD) was used for the cell culture experiments. 96-well format collagen type I coated plates of human HepaRG cells were prepared using established methods. Briefly, cryopreserved HepaRG cells were thawed, plated at a density of approximately 100,000 cells/well in HepaRG Thaw, Plate, and General Purpose media (HPRG770, Thermo Fisher Scientific), and incubated for 48 hours. 0.5% DMSO was selected as vehicle control to balance the requisite need of DMSO in HepaRG cultures to maintain differentiation (for example, baseline metabolism, proportions of hepatocytes vs. cholangiocytes), while enabling further hepatic receptor pathway activation (for example, PXR and CAR) in response to chemical exposure. 48 hours after plating, the culture medium was replaced with HepaRG Serum-Free Incudtion Media. Cells were exposed to each test chemical in duplicate and maintained in CO2 incubators for another 48 hours. Chemical plates were thawed to room temperature and 200x concentrations of treatment groups were prepared. 8-point conentration-reponse curves were made with the highest exposure at 100 uM, followed by half-log dilutions, all in 0.5% DMSO. Each test plate contained variouse controls, induction positive controls (1mM phenobarbital), cytotoxicity positive controls ([…] aflatoxin B1), vehicle controls (0.5% DMSO), and total lysis controls (0.5% DMSO). Cell morphology images were taken using an Essen IncuCyte FLR automated microscope, with six 96-well plates imaged in about 24 minutes. Images were captured and exported and JPEG files. Spent culture media was transfered to black-well plates for the LDH assay, and remaining media was sorted at -80 C for later use. Cells were treated with RLT buffer and frozen until shipped for gene expression analysis. Total RNA was isolated from the cell suspension in 75 uL of Buffer RLT (Qiagen, Germantown, MD 20874) by Quintiles/Expression Analysis (Durham, NC) using a custom isolation procedure. Total RNA from each plate well was transferred to a preamplification plate. Fluidigm's 96.96 Dynamic ArrayTM (Fluidigm, Amsterdam, the Netherlands) technology was used for gene expression analyses by quantitative reverse transcription polymerase chain reaction (qRT-PCR, performed by Quintiles/Expression Analysis, Durham, NC)89. Standard TaqManTM Assays (Applied Biosystems/ThermoFisher Scientific, Foster City, CA) were used to assess the expression of 93 genes selected based on their selectivity and sensitivity to important hepatic receptors known to be modulated by environmental chemicals; importance in human hepatocyte functionality; and hepatotoxicity. […]
For `Nc1nc2ncc(CNc3ccc(C(=O)N[C@@H](CCC(=O)O)C(=O)O)cc3)nc2c(=O)[nH]1`, the call was inactive.

`COCCOCCOCCOC`: the call was inactive.

For the molecule `C=CCCCCCCCCC(=O)O`, the call was inactive.

As for `CCOC(=O)c1ccc(C2CCC(NC[C@H](O)COc3ccc(O)c(NS(C)(=O)=O)c3)CC2)cc1` (stereo not given in full), the call was inactive.

`C1=CCCC=CCCC=CCC1`: the result was inactive.

For the molecule `O=C1CCC(N2C(=O)c3ccccc3C2=O)C(=O)N1` (stereo not given), the call was inactive.

Consider `On1ccccc1=S`, for which the molecule was called inactive.

Broadly, the AC50 is the concentration at which the activity in the assay is half-maximal. With `Cc1[nH]cnc1C[C@H]1CCc2c(C)c3ccccc3n2C1=O`, the concentration at half-maximal activity (AC50) is 79.9 µM (active).

`Fc1ccccc1[C@@H](F)COC1CCC(Nc2ncnc3[nH]ncc23)CC1` (stereo not given in full): the result was inactive.

Turning to `CCNc1ccccc1`, the result was inactive.

Turning to `COC(=O)c1c(Cl)c(Cl)c(C(=O)OC)c(Cl)c1Cl`, the outcome was inactive.

On to `CC(C)c1cccc(C(C)C)c1N1C(=O)c2ccc(O)cc2C1=O`, for which the molecule was called inactive.

Take `Clc1nc(Cl)c(Cl)c(Cl)c1Cl`: the result was inactive.

Regarding `COc1ccc(/C=C/S(=O)(=O)NC(=O)c2ccc(C)cc2Cl)cc1`, the call was inactive.

Consider `CCCCCCCCCCCCc1ccccc1`, for which the outcome was inactive.

Take `CC[C@H]1CC[C@H](NCc2cc3c(cc2OC)[C@H]2C[C@H]2C(=O)N3C)[C@H](c2ccccc2)N1`: the outcome was inactive.

Regarding `CNCc1ccc(NC(=O)c2c[nH]c3c2C(=O)CCC3)cc1`, the outcome was inactive.

For the molecule `CC(=O)c1ccc2c(c1)[C@H](NC(=O)c1ccc(F)cc1)[C@@H](O)C(C)(C)O2`, the molecule was called inactive.

Turning to `Cc1ccc(S(=O)(=O)O)cc1C`, the molecule was classed as inactive.

Turning to `CC(C)=CCC/C(C)=C/CO`, the molecule was called inactive.

For the molecule `CNS(=O)(=O)c1cc(C(=O)N2CCC(CCN3C4CCC3CC(n3c(C)nc5ccccc53)C4)(c3cccc(F)c3)CC2)c(Cl)cc1F` (stereo not given), the molecule was called inactive.

With `CC/C(=C\C(=N/O)C(N)=O)C(C)[N+](=O)[O-]` (stereo not given), the call was inactive.

On to `O=C(O)CC(O)C(=O)O` (stereo not given), for which the outcome was inactive.

As for `COc1ccc(-n2nc(C(F)F)cc2-c2ccc(S(C)=O)cc2)cc1` (stereo not given), the molecule was called inactive.

For `COCCOc1cc2cc(C(=O)NC3CCN(C(C)C)CC3)n(CC(=O)Nc3ccc(Cl)cn3)c2cn1`, the AC50 was 31.4 µM (active).

For `CC(=O)OCCC(C)C`, the outcome was inactive.

As for `O=C(O)CCN(C1(C(=O)NO)CCCC1)S(=O)(=O)c1ccc(Oc2ccc(F)cc2)cc1`, the call was inactive.

For `Cc1ccc(O)cc1`, the call was inactive.

Take `CCn1nc(Cc2ccccc2)cc1C1CCN(C[C@H]2C[C@H](N(C)[C@@H](C(=O)O)C(C)C)C[C@@H]2c2cccc(F)c2)CC1`: the molecule was called inactive.

Take `CC(=O)OC[C@H]1O[C@@](COC(C)=O)(O[C@H]2O[C@H](COC(C)=O)[C@@H](OC(C)=O)[C@H](OC(C)=O)[C@H]2OC(C)=O)[C@@H](OC(C)=O)[C@@H]1OC(C)=O`: the molecule was classed as inactive.

For `CCOCCOCCOCCO`, the call was inactive.

Regarding `CC(C)=CCC/C(C)=C\CO`, the call was inactive.

In the case of `Nc1ccc(Nc2ccccc2)cc1`, the molecule was called inactive.

For `O=C(O)c1cccc(N(Cc2cccnc2)c2ccc(OC(F)F)c(OC(F)F)c2)c1`, the molecule was called inactive.

As for `CCCN(C1CCN(C(=O)C2CCNCC2)CC1)[C@@H]1CCc2ccc(OC)cc2C1`, the concentration at half-maximal activity (AC50) is 50 µM (active).

For `CC1=CC(=O)CC(C)(C)C1`, the molecule was classed as inactive.

As to `Cn1c(=O)c2c(ncn2C)n(C)c1=O`, the molecule was classed as inactive.

Consider `CC[C@H](C)C(=O)O[C@H]1C[C@@H](C)C=C2C=C[C@H](C)[C@H](CC[C@@H]3C[C@@H](O)CC(=O)O3)[C@H]21`, for which the call was inactive.

In the case of `CCCC(=O)OCC`, the molecule was classed as inactive.

Take `CCc1cc(SCc2sc(-c3ccc(C(F)(F)F)cc3)nc2CN2CCN(c3ccc(OC)cc3)CC2)ccc1OCC(=O)O`: the AC50 is 92.2 µM (active).
